Results published in PubChem BioAssay (Tox21).
Where “and” joins values, the source holds several entries; their conditions need not be identical. Equal values may be shown once. Inconclusive results are not listed. Some structures have more than one record in an assay (separate samples or runs), and their calls can disagree. Calls of active or inactive are those of the source. Unless noted, calls come from the whole dose curve.

Key:
[1] = Nuclear factor erythroid 2-related factor 2/antioxidant responsive element (Nrf2/ARE) small molecule agonists: qHTS cell viability counter screen in human keratinocytes (AID 1919968; active = well fitted curve in the direction sought with a large enough effect in the repeat runs; an effect the other way counts as inactive or inconclusive; note: nearly all actives have a fitted effect of over 55% in size; note: potency is the fitted concentration of half-maximal effect)
Outline: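 Viability counter-screen: KeratinoSens reporter cells, DMSO-delivered compounds, 23 h at 37 C, CellTiter-Fluor fluorescence.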

[2] = Nuclear factor erythroid 2-related factor 2/antioxidant responsive element (Nrf2/ARE) small molecule agonists: luciferase reporter gene qHTS assay in human keratinocytes (AID 1919969); note: nearly all actives have a fitted effect of over 35% in size; note: potency is the fitted concentration of half-maximal effect
[3] = target: Gonadotropin-releasing hormone receptor (Homo sapiens) (UniProt P30968); assay: Human gonadotropin-releasing hormone receptor (GnRHR) small molecule agonists, calcium flux assay in GnRHR-HEK293 cells (AID 1920063); note: nearly all actives have a fitted effect of over 35% in size; note: potency is the fitted concentration of half-maximal effect
Outline: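 Tox21-format agonist screen using human GnRHR-expressing HEK293 cells and a fluorescent calcium dye; kinetic 3-min fluorescence reading after compound addition, 15-point concentration series run in triplicate.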

[4] = target: KiSS-1 receptor (Homo sapiens) (UniProt Q969F8); assay: Human kisspeptin (KISS1R) small molecule agonists, calcium flux assay in KISS1R-HEK293 cells (AID 1920064; active = well fitted curve in the direction sought with a large enough effect in the repeat runs; an effect the other way counts as inactive or inconclusive)
Outline: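 Intracellular calcium mobilization in KISS1R-HEK293 cells was recorded by fluorescence (Ex/Em 480/540) for 3 min following compound addition to cells pre-loaded 1 h with calcium dye.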

[5] = p53 small molecule agonists, cell-based qHTS assay with human liver microsomes (AID 1963577)
Outline: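 p53RE-bla cells, 4,000/well, compound added after 5 h, with human liver microsomes 0.5 mg/mL and NADPH 0.5 mg/mL final; 16 h at 37 C, then LiveBLAzer 2 h RT, fluorescence.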

[6] = p53 small molecule agonists, cell-based qHTS assay with rat liver microsomes (AID 1963578)
Outline: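 p53RE-bla cells, 4,000/well, pre-incubated 5 h, then given compounds plus rat liver microsomes (0.5 mg/mL final) and NADPH (0.5 mg/mL final). Incubation 16 h at 37 C; beta-lactamase reporter read by LiveBLAzer fluorescence after 2 h at room temperature.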

[7] = p53 small molecule agonists, cell-based qHTS assay with human liver microsomes: qHTS cell viability counter screen (AID 1963579); note: nearly all actives have a fitted effect of over 45% in size; note: potency is the fitted concentration of half-maximal effect
Outline: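 p53RE-bla cells, 4,000/well, dosed 5 hours after plating, with human liver microsomes (0.5 mg/mL final) plus NADPH (0.5 mg/mL final), 16 hours at 37 C. Viability read as CellTiter-Glo luminescence after 30 min at room temperature.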

[8] = p53 small molecule agonists, cell-based qHTS assay with rat liver microsomes: qHTS cell viability counter screen (AID 1963580); note: nearly all actives have a fitted effect of over 45% in size; note: potency is the fitted concentration of half-maximal effect
Outline: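 p53RE-bla HCT-116 cells were exposed 16 h at 37 C to compounds with rat liver microsomes (0.5 mg/mL) and NADPH (0.5 mg/mL). Viability was measured in the same wells as ATP content by CellTiter-Glo luminescence.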

[9] = p53 small molecule agonists, cell-based qHTS assay: qHTS cell viability counter screen (AID 1963581); note: nearly all actives have a fitted effect of over 45% in size; note: potency is the fitted concentration of half-maximal effect
Outline: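 Compounds are pinned onto HCT-116 p53RE-bla cells and left 16 h at 37 C. Following the reporter FRET read, ATP is quantified by CellTiter-Glo luminescence after 30 min at room temperature.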

[10] = target: 5-hydroxytryptamine receptor 2A (Homo sapiens) (UniProt P28223); assay: 5-hydroxytryptamine receptor 2A (HTR2A) small molecule antagonists, cell-based qHTS assay (AID 1963586); note: nearly all actives have a fitted effect of over 45% in size
Outline: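 Antagonist-mode intracellular calcium assay: DOI (4 nM) added after 5 min compound pre-incubation at room temperature to dye-loaded HTR2A-CHO cells. Fluorescence followed for 3 min, sampled every second.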

[11] = target: 5-hydroxytryptamine receptor 2A (Homo sapiens) (UniProt P28223); assay: 5-hydroxytryptamine receptor 2A (HTR2A) small molecule agonists, cell-based qHTS assay (AID 1963587); note: nearly all actives have a fitted effect of over 30% in size; note: potency is the fitted concentration of half-maximal effect
Outline: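 CHO cells stably expressing human HTR2A, plated 18 h, loaded with calcium dye 1 h at 37 C. Agonist mode: compounds added and intracellular calcium fluorescence recorded kinetically for 2 min at 1 sec intervals.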

[12] = target: Muscarinic acetylcholine receptor M1 (Homo sapiens) (UniProt P11229); assay: Cholinergic receptor muscarinic 1 (CHRM1) small molecule antagonists, cell-based qHTS assay (AID 1963588); note: nearly all actives have a fitted effect of over 40% in size
Outline: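 CHRM1-CHO calcium-flux assay, antagonist mode. Cells were seeded 18 h, dye-loaded 1 h at 37 C and given compound for 5 min at RT, then acetylcholine was added at 50nM. FDSS fluorescence was read 3 min; 15 concentrations, three runs.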

[13] = cAMP Responsive Elements (CRE) small molecule agonists, cell-based qHTS assay (AID 1963590)
Outline: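 FRET-based beta-lactamase readout (LiveBLAzer B/G, 2 h RT) quantified CRE activation in HEK 293T CRE-bla cells after 3 h treatment with DMSO-dissolved compounds.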

[14] = cAMP Responsive Elements (CRE) small molecule antagonists, cell-based qHTS assay (AID 1963591; active = well fitted inhibition curve with a large enough effect in the signal ratio in the repeat runs, not every such curve was filed as active; the % refers to the signal ratio)
Outline: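 qHTS in CRE-bla HEK 293T cells: compound in DMSO, then 0.25 uM NKH477 (final), 3 h at 37 °C/5% CO2; beta-lactamase FRET read-out after 2 h substrate incubation.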

[15] = target: Beta-2 adrenergic receptor (Homo sapiens) (UniProt P07550); assay: Adrenergic beta2 receptor (ADRB2) small molecule antagonists, cell-based qHTS assay (AID 1963592); note: series mostly up to about 92 µM; nearly all actives have a fitted effect of over 50% in size
Outline: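 Cells (CHO, stable ADRB2 overexpression) incubated 18-20hr at 37C; compounds added from DMSO; agonist mix (1nM isoproterenol, 100uM IBMX, 25uM Ro-20-1724) added; 0.5hr RT; d2-cAMP and anti-cAMP-cryptate added; 1hr RT; 665/615 nm read.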

[16] = target: Beta-2 adrenergic receptor (Homo sapiens) (UniProt P07550); assay: Adrenergic beta2 receptor (ADRB2) small molecule agonists, cell-based qHTS assay (AID 1963593);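 note: CHO cells stably overexpressing human ADRB2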
Outline: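 CHO cells stably over-expressing ADRB2 were plated overnight at 37C, then dosed with compounds plus a stimulation mix containing 100uM IBMX and 25uM Ro-20-1724 for 0.5hr at room temperature. cAMP was measured by HTRF competition, 1hr.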

[17] = target: D(2) dopamine receptor (Homo sapiens) (UniProt P14416); assay: Dopamine D2 receptor (DRD2) small molecule agonists, cell-based qHTS assay (AID 1963594); note: nearly all actives have a fitted effect of over 35% in size
Outline: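 HEK293 cells stably expressing human DRD2, pre-treated with PDE inhibitor Ro20-1724 (0.1 mM final) and compound 10 min at room temperature, then stimulated with NKH477 (200nM […]) for 30 min. cAMP read by HTRF (665/620 nm).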

[18] = target: D(2) dopamine receptor (Homo sapiens) (UniProt P14416); assay: Dopamine D2 receptor (DRD2) small molecule antagonists, cell-based qHTS assay (AID 1963595; active = well fitted inhibition curve with a large enough effect in the signal ratio in the repeat runs, with a control signal flat; the % refers to the signal ratio; note: potency is the fitted concentration of half-maximal effect)
Outline: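 HTRF cAMP read-out at 665 and 620 nm emission (340 nm excitation). Antagonist mode: compounds were tested against 12 nM quinpirole in DRD2-HEK293 cells, with 200 nM NKH477 raising cAMP and 0.1 mM Ro20-1724 blocking its breakdown.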

[19] = target: Muscarinic acetylcholine receptor M1 (Homo sapiens) (UniProt P11229); assay: Cholinergic receptor muscarinic 1 (CHRM1) small molecule agonists, cell-based qHTS assay (AID 1963589); note: nearly all actives have a fitted effect of over 35% in size
Outline: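 Stable CHRM1-CHO cells (human receptor) were incubated 18 h, dye-loaded for 1 h at 37 C and exposed to test compounds for agonist activity, with calcium-dependent fluorescence followed kinetically.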

Measured: Potency

Gonadotropin-releasing hormone receptor (Homo sapiens), sequence (P30968 whole entry, looked up): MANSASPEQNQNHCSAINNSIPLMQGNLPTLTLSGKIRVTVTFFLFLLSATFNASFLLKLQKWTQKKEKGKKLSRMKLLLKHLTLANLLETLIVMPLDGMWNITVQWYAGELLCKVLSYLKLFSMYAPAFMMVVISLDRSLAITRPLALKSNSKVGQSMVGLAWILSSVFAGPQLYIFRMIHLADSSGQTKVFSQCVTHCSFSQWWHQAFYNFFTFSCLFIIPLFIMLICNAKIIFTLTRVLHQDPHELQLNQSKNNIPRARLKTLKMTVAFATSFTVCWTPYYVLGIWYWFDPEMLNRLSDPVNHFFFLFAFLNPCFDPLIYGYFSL
Beta-2 adrenergic receptor (Homo sapiens), sequence (P07550 whole entry, looked up): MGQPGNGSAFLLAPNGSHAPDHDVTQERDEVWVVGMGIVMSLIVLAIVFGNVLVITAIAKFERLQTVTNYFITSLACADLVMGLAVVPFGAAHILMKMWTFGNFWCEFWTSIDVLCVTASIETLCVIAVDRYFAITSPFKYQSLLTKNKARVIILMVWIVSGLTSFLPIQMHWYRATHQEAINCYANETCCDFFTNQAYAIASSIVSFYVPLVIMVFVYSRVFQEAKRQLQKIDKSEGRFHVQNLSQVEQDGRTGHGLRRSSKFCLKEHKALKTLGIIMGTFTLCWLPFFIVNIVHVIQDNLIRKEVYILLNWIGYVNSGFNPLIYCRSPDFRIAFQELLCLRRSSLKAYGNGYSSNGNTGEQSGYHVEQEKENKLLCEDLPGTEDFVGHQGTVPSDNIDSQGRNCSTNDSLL
Muscarinic acetylcholine receptor M1 (Homo sapiens), sequence (P11229 whole entry, looked up): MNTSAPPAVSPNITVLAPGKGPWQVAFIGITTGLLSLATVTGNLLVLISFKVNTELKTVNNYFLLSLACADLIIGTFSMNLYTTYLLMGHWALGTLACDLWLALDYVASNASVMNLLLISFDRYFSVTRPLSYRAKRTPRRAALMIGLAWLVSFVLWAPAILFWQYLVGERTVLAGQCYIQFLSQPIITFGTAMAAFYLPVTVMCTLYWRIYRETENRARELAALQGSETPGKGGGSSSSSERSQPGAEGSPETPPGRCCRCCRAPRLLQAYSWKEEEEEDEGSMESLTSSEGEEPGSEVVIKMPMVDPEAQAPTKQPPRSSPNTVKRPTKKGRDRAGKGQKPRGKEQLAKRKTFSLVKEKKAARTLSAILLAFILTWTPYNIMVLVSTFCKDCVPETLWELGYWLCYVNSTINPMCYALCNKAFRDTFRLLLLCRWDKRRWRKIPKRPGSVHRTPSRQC
D(2) dopamine receptor (Homo sapiens), sequence (P14416 whole entry, looked up): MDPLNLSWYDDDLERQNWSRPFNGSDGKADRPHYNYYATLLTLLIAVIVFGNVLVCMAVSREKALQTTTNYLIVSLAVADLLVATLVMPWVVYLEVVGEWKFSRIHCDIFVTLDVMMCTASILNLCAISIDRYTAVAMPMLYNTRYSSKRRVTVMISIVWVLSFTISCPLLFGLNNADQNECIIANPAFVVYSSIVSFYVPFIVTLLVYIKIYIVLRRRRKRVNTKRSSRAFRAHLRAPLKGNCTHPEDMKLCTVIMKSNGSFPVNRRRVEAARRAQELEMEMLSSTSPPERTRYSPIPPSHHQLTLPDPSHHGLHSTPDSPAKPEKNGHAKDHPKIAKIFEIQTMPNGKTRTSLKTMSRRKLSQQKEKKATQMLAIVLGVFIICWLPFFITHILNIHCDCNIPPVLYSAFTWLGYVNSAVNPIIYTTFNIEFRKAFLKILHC
5-hydroxytryptamine receptor 2A (Homo sapiens), sequence (P28223 whole entry, looked up): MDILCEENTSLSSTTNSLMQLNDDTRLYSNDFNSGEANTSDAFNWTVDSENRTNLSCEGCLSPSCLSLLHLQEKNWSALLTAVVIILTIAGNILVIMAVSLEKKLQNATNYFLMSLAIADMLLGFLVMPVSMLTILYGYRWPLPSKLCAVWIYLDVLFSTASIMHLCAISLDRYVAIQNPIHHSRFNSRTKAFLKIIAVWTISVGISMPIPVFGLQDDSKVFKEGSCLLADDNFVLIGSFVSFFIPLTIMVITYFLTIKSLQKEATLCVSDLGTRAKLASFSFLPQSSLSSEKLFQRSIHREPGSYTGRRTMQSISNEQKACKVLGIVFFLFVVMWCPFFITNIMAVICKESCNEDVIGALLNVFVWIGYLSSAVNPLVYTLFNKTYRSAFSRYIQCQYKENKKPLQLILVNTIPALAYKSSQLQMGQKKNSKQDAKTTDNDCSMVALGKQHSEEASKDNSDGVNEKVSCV
KiSS-1 receptor (Homo sapiens), sequence (Q969F8 whole entry, looked up): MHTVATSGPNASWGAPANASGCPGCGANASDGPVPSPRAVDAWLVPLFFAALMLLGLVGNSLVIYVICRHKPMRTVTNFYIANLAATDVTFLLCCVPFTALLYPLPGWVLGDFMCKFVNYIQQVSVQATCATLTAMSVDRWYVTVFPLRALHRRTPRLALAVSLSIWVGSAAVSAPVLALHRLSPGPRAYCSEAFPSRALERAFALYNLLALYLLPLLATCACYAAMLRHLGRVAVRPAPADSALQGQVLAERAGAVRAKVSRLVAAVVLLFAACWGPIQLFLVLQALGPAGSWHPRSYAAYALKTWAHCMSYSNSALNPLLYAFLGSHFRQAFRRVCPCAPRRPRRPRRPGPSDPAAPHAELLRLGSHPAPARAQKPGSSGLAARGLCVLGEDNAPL

CCC(CC)Nc1c([N+](=O)[O-])cc(C)c(C)c1[N+](=O)[O-]
active: [2] 17.5 µM and 48.5 µM
not listed: [19]
inactive: all other assays above

N#CSCSC#N
active: [1] 14 µM and 21.5 µM | [2] 15.2 µM | [3] 39.8 µM | [7] 26.3 µM | [8] 37.2 µM | [9] 46.8 µM | [11] 50.1 µM and 48.5 µM | [18] 27.9 µM and 27 µM
inactive: [4] | [5] | [6] | [10] | [17]

N#CCNCC#N
not listed: [13]
inactive: all other assays above

ClCCN1CCCC1
not listed: [7] | [10] | [11] | [19]
inactive: all other assays above

COP(=O)(CCC(=O)NCO)OC
not listed: [13] | [16] | [18]
inactive: all other assays above

Nc1nc(=S)[nH][nH]1
inactive: all assays above

CC(C)(C#N)N=NC(C)(C)C#N
inactive: all assays above

CCCCC(CC)COC(=O)c1ccc(C(=O)OCC(CC)CCCC)c(C(=O)OCC(CC)CCCC)c1 (stereo unspecified)
not listed: [9] | [16]
inactive: all other assays above

ClCCN1CCOCC1
not listed: [9] | [14] | [15] | [16]
inactive: all other assays above

CCOP(=O)(OCC)SCCSCC
inactive and 68.6 µM (active): [2]
not listed: [5] | [6]
inactive: all other assays above

ClCc1ccccn1
not listed: [10]
inactive: all other assays above

C=CCc1ccccc1O
not listed: [7] | [16]
inactive: all other assays above

C=CC(=O)OCC(C)C
not listed: [12] | [15] | [16] | [17] | [18]
inactive: all other assays above

CCCCN(CC)c1c([N+](=O)[O-])cc(C(F)(F)F)cc1[N+](=O)[O-]
active: [2] 61.1 µM
inactive: all other assays above

CON(C)C(=O)Nc1ccc(Cl)cc1
not listed: [10] | [11] | [16]
inactive: all other assays above
